Active and inactive are the calls of the source. Calls come from the whole dose curve; as a rule, active = well fitted curve in the direction sought with a large enough effect; inconclusive = small, poorly fitted or top-dose-only effect, or effect the other way, or another doubt; inactive = no such curve, though single readings can be large or run the other way.

Beta-2 adrenergic receptor (Homo sapiens), sequence (P07550 whole entry, looked up): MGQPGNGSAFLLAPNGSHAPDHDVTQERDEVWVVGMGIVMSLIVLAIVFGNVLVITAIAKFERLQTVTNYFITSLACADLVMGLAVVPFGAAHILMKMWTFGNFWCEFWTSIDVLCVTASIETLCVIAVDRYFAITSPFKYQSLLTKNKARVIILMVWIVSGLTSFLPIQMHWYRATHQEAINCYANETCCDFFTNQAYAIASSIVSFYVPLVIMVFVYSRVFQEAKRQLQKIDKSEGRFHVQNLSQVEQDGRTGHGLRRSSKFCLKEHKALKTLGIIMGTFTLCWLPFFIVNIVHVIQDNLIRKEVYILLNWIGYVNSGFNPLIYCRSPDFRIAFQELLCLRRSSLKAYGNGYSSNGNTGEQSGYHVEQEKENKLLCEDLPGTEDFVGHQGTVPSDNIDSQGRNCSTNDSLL

The test deals with Beta-2 adrenergic receptor (Homo sapiens) (UniProt P07550). Description: qHTS validation assay of beta-arrestin-biased ligands of beta2-adrenergic receptor (AID 485366). The note with it: cell-based beta-arrestin recruitment to ADRB2, qHTS; series mostly up to 46.1 µM. The text has this:
NIH Molecular Libraries Probe Production Network [MLPCN]
NIH Chemical Genomics Center [NCGC]
PI: Bryan Roth and Bob Lefkowitz
The concept of biased agonism is an emerging concept of molecular pharmacology which proposes that seven transmembrane receptors (7TMRs) or G protein-coupled receptors (GPCRs), exist in multiple signaling conformations and complexes and that ligands (either agonists or antagonists) can induce signaling biased responses for distinct signal transduction cascades.
Furthermore, accumulating evidence over the last decade has drawn attention to a novel function of beta-arrestins as signal transducers that scaffold various signaling molecules upon activation of 7TMRs. […] This beta-arrestin-biased signaling presumably leads to distinct physiological outcomes from those by G protein activation.
Additionally, the active receptor conformations which […] on this beta-arrestin signaling are likely different from those activating G protein signaling
The goal of this screening project will be to discover and optimize novel beta-arrestin-biased ligands for beta2-AR signaling. A luminescent cell-based assay for beta2-AR-mediated agonism, known as the Tango assay, has been validated in which ligand binding of a recombinant beta2-AR and subsequent recruitment of a recombinant beta-arrestin lead to the release of the transcriptional activator tTA, which upregulates transcription of a tTA-responsive luciferase gene. […] Compounds were screened as a concentration-titration series that ranged from 46 microM to 0.6 nM.
NCGC Assay Protocol Summary:
Tango cells were dispensed into white, solid, tissue-culture-treated 1536-well plates at 1500 cells/well in DMEM, containing 1% fetal bovine serum (FBS). Then, 23 nL of compounds or DMSO were delivered to each well using a pin tool. Plates were incubated at 37 degrees C, 5% CO2 for 18 hr. Then 2.5 uL luminescent substrate mix (in-house prepared: 150 mM Tris-Cl, pH 7.6, 3 mM MgCl2, 1% Triton X-100, 5 mM DTT, 0.5 mM CoA, 0.15 mM ATP, 0.44 mM D-luciferin, final concentrations) was added to each well. Plates were then incubated for 15 minutes at room temperature, and subsequently measured on a ViewLux plate reader for luminescent signal using a clear filter with a 10 second exposure and 2x binning. The %Activity was determined from the corrected luminescence values.
Concentration-response curves were fitted to the signals arising from the resulting luminescence. The concentration-effect curves were then classified based on curve quality (r2), response magnitude and degree of measured activity, and compounds were subsequently categorized based on their curve class.
Keywords: biased agonism, beta2-AR, beta-arrestin, GPCR, 7TMR, Tango, luminescence, MLSMR, MLPCN, NIH Roadmap, qHTS, NCGC
For `CCCCNc1c(C(=O)OCC)c(C)nc2c1cnn2CC`, the compound was called inactive. The result for `Cc1nc2ccccn2c(=O)c1CCN1CCC(C(=O)c2ccc(F)cc2)CC1` reads “inactive”; that for `CCn1nc(C(=O)O)c(=O)c2cc3c(cc21)OCO3`, “inactive”.

As for `c1cnc(N2CCN(Cc3ccc4c(c3)OCO4)CC2)nc1`, the compound was called inactive. In the case of `CN1C[C@H](C(=O)N[C@]2(C)O[C@@]3(O)[C@@H]4CCCN4C(=O)[C@H](Cc4ccccc4)N3C2=O)C[C@@H]2c3cccc4[nH]cc(c34)C[C@H]21`, the compound was called inactive. The result for `Cc1ccc(=O)n(-c2ccccc2)c1` reads “inactive”; that for `CN(C)[C@@H]1C(=O)C(C(N)=O)=C(O)[C@@]2(O)C(=O)C3=C(O)c4c(O)ccc(Cl)c4[C@@H](O)[C@H]3C[C@@H]12`, “inactive”. The result for `C[N+](C)(C)CCCCCCCCCC[N+](C)(C)C` reads “inactive”; that for `NCCCNCCSP(=O)(O)O`, “inactive”.

Regarding `Fc1ccc(C(c2ccc(F)cc2)N2CCN(C/C=C/c3ccccc3)CC2)cc1`, the compound was called inactive. The result for `CCc1c(C)[nH]c2c1C(=O)C(CN1CCOCC1)CC2` (stereo not given) reads “inactive”. The result for `Cc1scc2c1N(C(=O)CN1CCN(C)CC1)c1ccccc1NC2=O` reads “inactive”. Regarding `CN/C(=C\[N+](=O)[O-])NCCSCc1ccc(CN(C)C)o1`, the result was inactive.

`c1ccc2c(c1)CCCC2C1=NCCN1` (stereo not given): the result was inactive. The result for `Nc1nc(N)c2nc(-c3ccccc3)c(N)nc2n1` reads “inactive”; that for `CCc1cccc(N(C)C(N)=Nc2cccc3ccccc23)c1`, “inactive”.

Regarding `COc1cc2c(cc1OC)-c1cc(=Nc3c(C)cc(C)cc3C)n(C)c(=O)n1CC2`, the outcome was inactive. The result for `NS(=O)(=O)c1cc2c(cc1Cl)NC(C1CC3C=CC1C3)NS2(=O)=O` (stereo not given) reads “inactive”. The result for `CCN(CC)CCOCCOC(=O)C1(c2ccccc2)CCCC1` reads “inactive”; that for `CSc1ccc(C(=O)c2[nH]c(=O)[nH]c2C)cc1`, “inactive”; that for `Cc1cc(C)c(/C=C2\C(=O)Nc3ccccc32)[nH]1`, “inactive”. `COC(=O)[C@H]1[C@H]2C[C@@H]3c4[nH]c5cc(OC)ccc5c4CCN3C[C@H]2C[C@@H](OC(=O)c2cc(OC)c(OC)c(OC)c2)[C@@H]1OC`: the result was inactive.

Consider `COC(=O)C1=C(C)NC(C)=C(C(=O)OC(C)(C)CN(C)CCC(c2ccccc2)c2ccccc2)C1c1cccc([N+](=O)[O-])c1` (stereo not given), for which the outcome was inactive. As for `CC[N+](C)(C)c1cccc(O)c1`, the outcome was inactive.

For the compound `Cc1ccc(/C(=C\CN2CCCC2)c2ccccn2)cc1`, the call was inactive. The result for `COc1ccc(CCN(C)CCCC(C#N)(c2cc(OC)c(OC)c(OC)c2)C(C)C)cc1OC` (stereo not given) reads “inactive”.

As for `NC1=NCC2c3ccccc3Cc3ccccc3N12` (stereo not given), the result was inactive. The result for `COc1ccc(CN(CCN(C)C)c2ccccn2)cc1` reads “inactive”; that for `CCCN1C[C@H](CSC)C[C@@H]2c3cccc4[nH]cc(c34)C[C@H]21`, “inactive”; that for `c1cc(CN2CCCCC2)cc(OCCCNc2nc3ccccc3s2)c1`, “inactive”.

As to `O=C(O)CN(CCOCCOCCN(CC(=O)O)CC(=O)O)CC(=O)O`, the compound was called inactive. The result for `CCCN(CCC)C(=O)C(CCC(=O)O)NC(=O)c1ccccc1` (stereo not given) reads “inactive”.

As to `Cc1ccc(Cl)c(Nc2ccccc2C(=O)O)c1Cl`, the outcome was inactive. The result for `CN1CCN(CC(=O)N2c3ccccc3C(=O)Nc3cccnc32)CC1` reads “inactive”. The result for `O=C1CC2(CCCC2)CC(=O)N1CCCCN1CCN(c2ncccn2)CC1` reads “inactive”. `CC(=O)OC(C)C[N+](C)(C)C` (stereo not given): the call was inactive. The result for `CCN1CCc2nc(N)oc2CC1` reads “inactive”; that for `CNCCC(Oc1ccccc1OC)c1ccccc1` (stereo not given), “inactive”. The result for `COC(=O)C1=C(C)NC(C)=C(C(=O)OCCN(C)Cc2ccccc2)C1c1cccc([N+](=O)[O-])c1` (stereo not given) reads “inactive”; that for `CN1C(=O)CC[C@H]1c1cccnc1`, “inactive”.
